# “And” between values parts separate entries of the source, which are not always exact repeats. Equal values may be shown once. Compounds without any hit were thinned out: in the full panel of roughly 83,000, 20% have a hit.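 Note: values are percent growth. 100 is the growth of untreated cells, values between 100 and 0 indicate rising inhibition; between -100 and 0 indicates cell death.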 Values without a mark were called inactive. The source made the active and inactive calls. The calls were made as follows: active = growth percent below 10; inactive = the rest.
# System: MDA-MB-468 breast
# Assay: NCI-60 one-dose screen, 48 h (100 = growth as untreated, 0 = no growth, -100 = all killed)
# Details: 10 µM unless noted
row,SMILES,growth
1,COc1ccc(OC)c(-c2c(C#N)c(-c3ccc(Cl)cc3)nc3c2c(-c2ccccc2)nn3-c2ccccc2)c1,103%
2,COc1cc(-c2nnc(-c3c(-c4ccc(F)cc4)nc4ccccn34)o2)cc(OC)c1OC,99.4%
3,O=C1C=CC2(O)OC(c3ccccc3)CC(=O)C2=C1O (centres undefined),70.7%
4,O=c1cc2oc3cc(O)c(O)cc3c(-c3ccccc3O)c-2cc1O,93.9%
5,CC1=C(C)C(=O)C(Nc2ccc3c(c2)OCO3)=C(Br)C1=O,36.3%
6,O=[N+]([O-])c1ccc(-c2nc(N(CCO)CCO)c3ccccc3n2)o1,-73.5% (active)
7,Cc1ccc2[nH]cc(-c3nc(-c4cn(C)c5ncccc45)cs3)c2c1,-0.335% (active)
8,Nc1nc(-c2cccc([N+](=O)[O-])c2)c(N=Nc2ccccc2)s1,11.5%
9,COc1ccc(C2C3=C(COC3=O)N(CCO)c3cc4c(cc32)CCC4)cc1 (centres undefined),7.26% (active)
10,N#CCCN(CCO)c1ccccc1,97.3%
11,COc1cc(/C=N/OC(=O)Nc2ccccc2)cc(OC)c1OC,105%
12,c1ccc(Sc2ccccc2)cc1,102%
13,C/C=C/C/C=C/[C@H](C)C[C@H](O)[C@@H]1C[C@@H]2O[C@H]2/C=C/[C@H](O)[C@@H](O)/C=C/C[C@H](C)CC(=O)O1,99.5%
14,Clc1nc(Oc2ccccc2)nc(-c2cn(-c3ccccc3)c3ccccc23)n1,88.2%
15,CC(C)(C)c1ccc(OCCCCCCN2CCNCC2)cc1,10.6%
16,N#Cc1c(-c2ccc(F)cc2)cc(-c2c[nH]c3ccccc23)nc1-c1c[nH]c2ccccc12,99.3%
17,Oc1ccc(CSc2nnc(-c3ccc(Br)cc3)n2-c2ccccc2)c2cccnc12,36.1%
18,COc1cc(CC(=O)n2ncc3ccc(N)cc32)cc(OC)c1OC,94.8%
19,COc1ccc(Cc2cc(-c3ccccc3C)n[nH]c2=O)cc1,91.1%
20,O=C1C2C(c3cccs3)C=C(c3ccc(Cl)cc3)N2C(=S)N1c1ccccc1 (centres undefined),79.7%

row,SMILES,growth
1,Cc1ccc(S(=O)(=O)Oc2ccc(Br)cc2Br)cc1,23.7%
2,COc1cc(/C=C/CO)cc(OC)c1O[C@@H]1O[C@H](CO)[C@@H](O)[C@H](O)[C@H]1O,91.9%
3,Cc1ccc(C2=Nc3c(N)ncnc3NC(c3cccc(Nc4ccnc5cc(C(F)(F)F)ccc45)c3)C2)cc1 (centres undefined),24.8%
4,COc1ccc(-c2n[nH]nc2-c2cc(OC)c(OC)c(OC)c2)cc1,-0.494% (active)
5,COc1ccc(CCN2CC=Cn3c2nc2ccccc2c3=O)cc1,-0.686% (active)
6,COc1ccc(C(=O)c2cc(C)c(OC)c(C)c2)c(OC)c1O,20.4%
7,COc1ccc(-c2nc([C@@H](C)Sc3nc(N)cc(N)n3)c(C)s2)cc1OCCN1CCOCC1,92.7%
8,CN(C)CCCNC1=C(Cl)C(=O)c2ccccc2C1=O,-8.11% (active) and -54.1% (active)
9,COC(=O)c1cccc2c1N(C)c1c(cccc1C(=O)OC)CC2,124%
10,COc1ccc(/C=C/C(=O)c2ccc(Nc3nc(NCCO)nc(Nc4ccc(Cl)cc4)n3)cc2)cc1,73%
11,O=C1CC(c2ccc3c(c2)OCO3)Nc2ccccc21 (centres undefined),2.73% (active)
12,O=C(O)C1CCCN1C(=O)OCc1ccccc1 (centres undefined),115%
13,COc1cc(C2=NN(C(C)=O)C(c3cccc(Nc4ccnc5cc(C(F)(F)F)ccc45)c3)C2)cc(OC)c1OC (centres undefined),50.5%
14,O=C(Nc1cc(F)cc2cccnc12)c1cnc(N2CCNCC2)cn1,-5.12% (active)
15,CCNC(=O)N1CCc2c(Cl)c3c(c(OC)c2[C@@H]1[C@H]1OCc2c1ccc(OC)c2OC)OCCO3,-8.07% (active)
16,COc1c(N2CC3CCCNC3C2)c(F)cc2c(=O)c(C(=O)N/N=C/c3ccc(F)cc3)cn(C3CC3)c12 (centres undefined),84.4%
17,O=S(=O)(NCCCNc1cc(-c2cn(-c3ccccc3)nc2-c2cccc(O)c2)ccn1)c1ccc(F)cc1,-1.5% (active)
18,O=C(O)c1ccc(-c2ccc(/C=N/Nc3nc(Nc4ccccc4)nc(N4CCCCC4)n3)o2)cc1,92.1%
19,N=C(N)c1ccc(-c2ccc(-c3ccc4ccccc4c3)s2)cc1,101%
